# Laboratory results from PubChem BioAssay (EPA / NIEHS).
# Calls of active or inactive are those of the source. The calls were made as follows: active = hit-call score of the fitted dose curve at least 0.9, where 1 is the maximum; inactive = score below 0.9.
# What was measured:
# Conditions in all cases: mRNA level, 48 h; actives raise or lower the signal
# [1] = read-out: Glutathione S-Transferase (GSTA2), GSTA2 (gene 2939); test: LTEA_HepaRG_GSTA2: Life Technologies and Expression Analysis (LTEA) Assay for Glutathione S-Transferase (GSTA2) using HepaRG (AID 2283497)
# Method in brief: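 qRT-PCR readout of GSTA2 transcript, normalized to three housekeeping genes, fitted bidirectionally against 0.5% DMSO baseline. Differentiated HepaRG cells received compound for 48 h at 8 concentrations (top 100 uM, half-log steps).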
# [2] = read-out: growth arrest and DNA damage 45 (GADD45G), GADD45G (gene 10912); test: LTEA_HepaRG_GADD45G: Life Technologies and Expression Analysis (LTEA) Assay for growth arrest and DNA damage 45 (GADD45G) using HepaRG (AID 2283499)
# Method in brief: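 HepaRG, 48 h exposure, top 100 uM, half-log 8-point series, 0.5% DMSO vehicle, duplicates. Readout: GADD45G transcript by qRT-PCR (Fluidigm array), housekeeping-normalised (ACTB/GAPDH/POLR2A). Bidirectional curve fit vs DMSO baseline.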
# [3] = read-out: Glutamate-cysteine ligase regulatory (GCLM), GCLM (gene 2730); test: LTEA_HepaRG_GCLM: Life Technologies and Expression Analysis (LTEA) Assay for Glutamate-cysteine ligase regulatory (GCLM) using HepaRG (AID 2283500)
# Method in brief: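 HepaRG, 48 h dosing, 100 uM top, half-log x8, 0.5% DMSO vehicle. Readout: GCLM mRNA by TaqMan qRT-PCR, housekeeping-normalized (ACTB/GAPDH/POLR2A). Curves fit bidirectionally vs DMSO baseline.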
# [4] = read-out: Glutathione S-transferase M3 (GSTM3), GSTM3 (gene 2947); test: LTEA_HepaRG_GSTM3: Life Technologies and Expression Analysis (LTEA) Assay for Glutathione S-transferase M3 (GSTM3) using HepaRG (AID 2283501)
# Method in brief: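 qRT-PCR read-out of GSTM3 transcript, normalized to three housekeeping genes, from human HepaRG cells after 48 h chemical exposure. Eight-point half-log series, top 100 uM, 0.5% DMSO vehicle; gain or loss fitted relative to DMSO baseline.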
# [5] = read-out: Heat shock 70 kDa protein 1 (HSPA1A), gene 3303; test: LTEA_HepaRG_HSPA1A: Life Technologies and Expression Analysis (LTEA) Assay for Heat shock 70 kDa protein 1 (HSPA1A) using HepaRG (AID 2283502)
# Method in brief: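 HepaRG, 48 h exposure, 8-pt half-log CRC from 100 uM in 0.5% DMSO, duplicates. Readout: TaqMan qRT-PCR of HSPA1A mRNA, housekeeping-normalized (ACTB/GAPDH/POLR2A). Bidirectional fit vs 0.5% DMSO baseline.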
# [6] = read-out: Hypoxia-inducible factor 1-alpha (Homo sapiens) (UniProt Q16665); test: LTEA_HepaRG_HIF1A: Life Technologies and Expression Analysis (LTEA) Assay for Hypoxia-inducible factor 1 (HIF1A) Trancription factor using HepaRG (AID 2283503)
# Method in brief: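 Gain- or loss-of-signal HIF1A mRNA changes are fitted against a DMSO baseline. HepaRG cultures receive eight concentrations, highest 100 uM, for 48 h in serum-free induction medium with 0.5% DMSO.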
# [7] = read-out: 3-Hydroxy-3-Methylglutaryl-CoA Synthase 2 (HMGCS2), HMGCS2 (gene 3158); test: LTEA_HepaRG_HMGCS2: Life Technologies and Expression Analysis (LTEA) Assay for 3-Hydroxy-3-Methylglutaryl-CoA Synthase 2 (HMGCS2) using HepaRG (AID 2283504)
# Method in brief: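 qRT-PCR read-out of HMGCS2 transcript, normalised to three housekeeping genes, in HepaRG cells after 48 h chemical exposure. Eight-point curves from 100 uM, half-log dilutions, 0.5% DMSO vehicle; gain or loss fitted relative to DMSO baseline.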
# HGF (gene 3082) = test: LTEA_HepaRG_HGF: Life Technologies and Expression Analysis (LTEA) Assay for Hepatocyte Growth Facto (HGF) using HepaRG (AID 2283505)
# Method in brief: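 HepaRG, 48 h dosing, 8-pt half-log series from 100 uM in 0.5% DMSO, duplicates. Readout: TaqMan qRT-PCR of HGF mRNA, housekeeping-normalized; bidirectional curve fit vs DMSO baseline.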
# [8] = read-out: Insulin Like Growth Factor 1 (IGF1), IGF1 (gene 3479); test: LTEA_HepaRG_IGF1: Life Technologies and Expression Analysis (LTEA) Assay for Insulin Like Growth Factor 1 (IGF1) using HepaRG (AID 2283506)
# Method in brief: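 qRT-PCR readout of IGF1 mRNA, normalized to three housekeeping genes, after 48 h chemical exposure of HepaRG cells. Concentrations: 8-point half-log series, top 100 uM, 0.5% DMSO vehicle. Gain or loss fitted against DMSO baseline.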
# [9] = read-out: Intercellular Adhesion Molecule 1 (ICAM1), ICAM1 (gene 3383); test: LTEA_HepaRG_ICAM1: Life Technologies and Expression Analysis (LTEA) Assay for Intercellular Adhesion Molecule 1 (ICAM1) using HepaRG (AID 2283507)
# Method in brief: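 HepaRG, 48 h exposure, 8-pt half-log series from 100 uM, 0.5% DMSO vehicle, duplicates. Readout: TaqMan qRT-PCR mRNA, housekeeping-normalized (ACTB/GAPDH/POLR2A). Bidirectional curve fit vs DMSO baseline.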
# [10] = read-out: Insulin-like growth factor-binding protein 1 (IGFBP1), IGFBP1 (gene 3484); test: LTEA_HepaRG_IGFBP1: Life Technologies and Expression Analysis (LTEA) Assay for Insulin-like growth factor-binding protein 1 (IGFBP1) using HepaRG (AID 2283508)
# Method in brief: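 qRT-PCR mRNA read-out (TaqMan, Fluidigm array), normalised to three housekeeping genes; HepaRG cells, 48 h exposure, 8-pt half-log series from 100 uM, 0.5% DMSO vehicle; bidirectional curve fit vs DMSO baseline.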
# [11] = read-out: Interleukin 6 (IL6), IL6 (gene 3569); test: LTEA_HepaRG_IL6: Life Technologies and Expression Analysis (LTEA) Assay for Interleukin 6 (IL6) using HepaRG (AID 2283509)
# Method in brief: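 qRT-PCR read-out of IL6 transcript, normalized to three housekeeping genes, after 48 h chemical exposure of HepaRG cells; 8-point half-log series, top 100 uM, 0.5% DMSO vehicle. Bidirectional curve fitting against DMSO baseline.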
# [12] = read-out: Interleukin 6 Receptor (IL6R), IL6R (gene 3570); test: LTEA_HepaRG_IL6R: Life Technologies and Expression Analysis (LTEA) Assay for Interleukin 6 Receptor (IL6R) using HepaRG (AID 2283510)
# Method in brief: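 HepaRG, 48 h exposure, 8-pt half-log series, top 100 uM, 0.5% DMSO vehicle, duplicates. Read-out: TaqMan qRT-PCR of IL6R transcript, housekeeping-gene normalized. Gain or loss fitted relative to DMSO baseline.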
# [13] = read-out: Potassium channel subfamily K member 1 (KCNK1), KCNK1 (gene 3775); test: LTEA_HepaRG_KCNK1: Life Technologies and Expression Analysis (LTEA) Assay for Potassium channel subfamily K member 1 (KCNK1) using HepaRG (AID 2283511)
# Method in brief: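 HepaRG, 48 h exposure, 8-pt half-log series top 100 uM, 0.5% DMSO vehicle, duplicates. Readout: KCNK1 transcript by qRT-PCR (Fluidigm array), housekeeping-normalized; bidirectional curve fit relative to DMSO baseline.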
# [14] = read-out: Keratin 19 (KRT19), KRT19 (gene 3880); test: LTEA_HepaRG_KRT19: Life Technologies and Expression Analysis (LTEA) Assay for Keratin 19 (KRT19) using HepaRG (AID 2283512)
# Method in brief: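 HepaRG, 48 h chemical exposure, 8-pt half-log CRC from 100 uM, 0.5% DMSO vehicle, duplicates. Readout: TaqMan qRT-PCR of KRT19 mRNA, housekeeping-normalized (ACTB/GAPDH/POLR2A). Bidirectional fit vs DMSO baseline.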
# [15] = read-out: JUN Transcription Factor, JUN (gene 3725); test: LTEA_HepaRG_JUN: Life Technologies and Expression Analysis (LTEA) Assay for JUN Transcription Factor using HepaRG (AID 2283513)
# Method in brief: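 HepaRG, 48 h exposure, 8-pt half-log series top 100 uM, 0.5% DMSO, duplicate. JUN mRNA by qRT-PCR (Fluidigm), housekeeping-normalized (ACTB/GAPDH/POLR2A); bidirectional curve fit vs DMSO baseline.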
# [16] = read-out: Lipase C (LIPC), LIPC (gene 3990); test: LTEA_HepaRG_LIPC: Life Technologies and Expression Analysis (LTEA) Assay for Lipase C (LIPC) using HepaRG (AID 2283514)
# Method in brief: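 HepaRG, 48 h exposure, 8-pt half-log series from 100 uM in 0.5% DMSO, duplicates. Readout: LIPC mRNA by Fluidigm qRT-PCR, housekeeping-normalized (ACTB/GAPDH/POLR2A). Gain or loss fitted bidirectionally against DMSO baseline.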
# [17] = read-out: Lipoprotein lipase (LPL), LPL (gene 4023); test: LTEA_HepaRG_LPL: Life Technologies and Expression Analysis (LTEA) Assay for Lipoprotein lipase (LPL) using HepaRG (AID 2283515)
# Method in brief: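 HepaRG, 48 h exposure, 8-pt half-log dilutions from 100 uM, 0.5% DMSO vehicle, duplicates; qRT-PCR (Fluidigm array) of LPL mRNA vs housekeeping genes; bidirectional curve fit relative to DMSO baseline.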
# [18] = read-out: MicroRNA 122 (MIR122), gene 406906; test: LTEA_HepaRG_MIR122: Life Technologies and Expression Analysis (LTEA) Assay for MicroRNA 122 (MIR122) using HepaRG (AID 2283516); also: the transcript read is the microRNA miR-122
# Method in brief: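 qRT-PCR read-out (TaqMan, Fluidigm array), normalized to three housekeeping genes; HepaRG cells dosed 48 h at 8 concentrations up to 100 uM in 0.5% DMSO, duplicate; gain or loss fitted against DMSO baseline.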
# [19] = read-out: Glutamate-cysteine ligase catalytic (GCLC), GCLC (gene 2729); test: LTEA_HepaRG_GCLC: Life Technologies and Expression Analysis (LTEA) Assay for Glutamate-cysteine ligase catalytic (GCLC) using HepaRG (AID 2283498)
# Method in brief: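 HepaRG, 48 h exposure, 8-pt half-log series from 100 uM, 0.5% DMSO vehicle; TaqMan qRT-PCR for GCLC mRNA, housekeeping-normalized; bidirectional curve fit vs DMSO baseline.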
# Sequence of Hypoxia-inducible factor 1-alpha (Homo sapiens) (Q16665 whole entry, looked up): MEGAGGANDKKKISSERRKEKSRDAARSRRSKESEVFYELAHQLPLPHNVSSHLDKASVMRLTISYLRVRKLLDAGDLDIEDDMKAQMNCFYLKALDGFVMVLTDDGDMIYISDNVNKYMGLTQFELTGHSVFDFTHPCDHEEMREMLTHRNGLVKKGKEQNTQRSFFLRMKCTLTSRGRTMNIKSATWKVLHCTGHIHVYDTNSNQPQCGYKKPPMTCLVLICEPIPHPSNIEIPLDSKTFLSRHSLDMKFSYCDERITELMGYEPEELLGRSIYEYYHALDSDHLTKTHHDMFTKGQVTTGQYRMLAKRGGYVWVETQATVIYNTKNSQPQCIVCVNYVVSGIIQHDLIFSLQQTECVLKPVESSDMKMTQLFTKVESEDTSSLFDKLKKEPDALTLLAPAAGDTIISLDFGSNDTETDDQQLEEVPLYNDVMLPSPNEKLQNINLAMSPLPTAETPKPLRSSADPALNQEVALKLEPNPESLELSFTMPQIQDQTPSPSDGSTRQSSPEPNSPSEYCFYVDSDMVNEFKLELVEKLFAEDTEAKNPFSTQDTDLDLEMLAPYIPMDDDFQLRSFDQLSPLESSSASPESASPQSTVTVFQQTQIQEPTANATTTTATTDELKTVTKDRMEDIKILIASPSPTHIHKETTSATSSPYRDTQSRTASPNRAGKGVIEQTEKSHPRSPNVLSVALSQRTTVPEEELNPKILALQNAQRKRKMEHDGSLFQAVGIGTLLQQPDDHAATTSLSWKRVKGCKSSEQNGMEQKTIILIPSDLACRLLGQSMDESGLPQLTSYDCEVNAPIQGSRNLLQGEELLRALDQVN
structure (smiles),measurement,setting,value
O=C1OC(=O)C2C3C=CC(C3)C12 (stereo not given),outcome,[1],inactive
same,outcome,[2],inactive
same,outcome,[3],inactive
same,outcome,[4],inactive
same,outcome,[5],inactive
same,outcome,[6],inactive
same,outcome,[7],inactive
same,outcome,HGF (gene 3082),inactive
same,outcome,[8],inactive
same,outcome,[9],inactive
same,outcome,[10],inactive
same,outcome,[11],inactive
same,outcome,[12],inactive
same,outcome,[13],inactive
same,outcome,[14],inactive
same,outcome,[15],inactive
same,outcome,[16],inactive
same,outcome,[17],inactive
same,outcome,[18],inactive
O=C(NS(=O)(=O)/C=C/c1ccccc1)c1ccc(F)cc1Cl,outcome,[1],inactive
same,outcome,[2],inactive
same,outcome,[3],inactive
same,outcome,[4],inactive
same,outcome,[5],inactive
same,outcome,[6],inactive
same,AC50,[7],27.9 µM (active)
same,outcome,HGF (gene 3082),inactive
same,AC50,[8],8.33 µM (active)
same,outcome,[9],inactive
same,outcome,[10],inactive
same,outcome,[11],inactive
same,outcome,[12],inactive
same,outcome,[13],inactive
same,outcome,[14],inactive
same,outcome,[15],inactive
same,outcome,[16],inactive
same,outcome,[17],inactive
same,outcome,[18],inactive
Cc1ccc(C)c(O)c1,outcome,[1],inactive
same,outcome,[19],inactive
same,outcome,[2],inactive
same,outcome,[3],inactive
same,outcome,[4],inactive
same,outcome,[7],inactive
same,outcome,HGF (gene 3082),inactive
same,outcome,[8],inactive
same,outcome,[9],inactive
same,outcome,[10],inactive
same,outcome,[11],inactive
same,outcome,[12],inactive
same,outcome,[13],inactive
same,outcome,[14],inactive
same,outcome,[15],inactive
same,outcome,[16],inactive
same,outcome,[17],inactive
same,outcome,[18],inactive
CCOC(=O)CC(CC(=O)OCC)(OC(C)=O)C(=O)OCC,outcome,[1],inactive
same,outcome,[2],inactive
same,outcome,[3],inactive
same,outcome,[4],inactive
same,outcome,[5],inactive
same,outcome,[6],inactive
same,outcome,[7],inactive
same,outcome,HGF (gene 3082),inactive
same,outcome,[8],inactive
same,outcome,[9],inactive
same,outcome,[10],inactive
same,outcome,[11],inactive
same,outcome,[12],inactive
same,outcome,[13],inactive
same,outcome,[14],inactive
same,outcome,[15],inactive
same,outcome,[16],inactive
same,outcome,[17],inactive
same,outcome,[18],inactive
CC(C)CCCCCCCOC(=O)CCCCC(=O)OCCCCCCCC(C)C,outcome,[1],inactive
same,outcome,[19],inactive
same,outcome,[2],inactive
same,outcome,[3],inactive
same,outcome,[4],inactive
same,outcome,[7],inactive
same,outcome,HGF (gene 3082),inactive
same,outcome,[8],inactive
same,outcome,[9],inactive
same,outcome,[10],inactive
same,outcome,[11],inactive
same,outcome,[12],inactive
same,outcome,[13],inactive
same,outcome,[14],inactive
same,outcome,[15],inactive
same,outcome,[16],inactive
same,outcome,[17],inactive
same,outcome,[18],inactive
CCOCCOCCOCCO,outcome,[1],inactive
same,outcome,[19],inactive
same,outcome,[2],inactive
same,outcome,[3],inactive
same,outcome,[4],inactive
same,outcome,[6],inactive
same,outcome,[7],inactive
same,outcome,HGF (gene 3082),inactive
same,outcome,[8],inactive
same,outcome,[9],inactive
same,outcome,[10],inactive
same,outcome,[11],inactive
same,outcome,[12],inactive
same,outcome,[13],inactive
same,outcome,[14],inactive
same,outcome,[15],inactive
same,outcome,[16],inactive
same,outcome,[17],inactive
same,outcome,[18],inactive
CC(O)CN(CCN(CC(C)O)CC(C)O)CC(C)O (stereo not given),AC50,[1],12.5 µM (active)
same,outcome,[19],inactive
same,outcome,[2],inactive
same,outcome,[3],inactive
same,outcome,[4],inactive
same,outcome,[7],inactive
same,outcome,HGF (gene 3082),inactive
same,outcome,[8],inactive
same,outcome,[9],inactive
same,outcome,[10],inactive
same,outcome,[11],inactive
same,outcome,[12],inactive
same,outcome,[13],inactive
same,outcome,[14],inactive
same,outcome,[15],inactive
same,outcome,[16],inactive
same,outcome,[17],inactive
same,outcome,[18],inactive
